Experimental data reported in PubChem BioAssay (EPA / NIEHS).
Inconclusive results are not listed. The source made the active and inactive calls. How the source made its calls, unless noted: active means hit-call score of the fitted dose curve at least 0.9, where 1 is the maximum; inactive means score below 0.9.

Experiments:
[1] = read-out: Monokine induced gamma interferon (MIG), CXCL9 (gene 4283); test: BSK_3C_MIG: BioMAP Diversity Plus: 3C Assay for Monokine induced gamma interferon (MIG) Biomarker Activity (AID 2283021); settings: primary human endothelial cells (HUVEC); actives raise or lower the signal
How it was run: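 HUVEC primary endothelial cultures dosed with chemical; MIG quantified by ELISA at 24 h. Data fitted bidirectionally against DMSO control, with parallel SRB total-protein staining for cytotoxicity.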

[2] = target: human Vitamin D Receptor (VDR), VDR (gene 7421) (UniProt P11473); test: ATG_VDR_TRANS: Attagene TRANS-FACTORIAL HepG2 Assay for human Vitamin D Receptor (VDR) (AID 2283022; active means hit-call score of the fitted dose curve at least 0.9, where 1 is the maximum)
How it was run: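 Transactivation by an exogenous VDR-Gal4 chimera in transiently transfected HepG2 cells was measured as reporter transcript level 24 hours after chemical treatment. RT-PCR products were analysed by capillary electrophoresis and fitted in the positive direction relative to DMSO.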

[3] = BSK_3C_SRB: Viability Assessment in the BioMAP Diversity Plus: 3C Assay (AID 2283023); settings: primary human endothelial cells (HUVEC);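 further: fitted both ways against DMSO so a hit may be signal rise or drop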
How it was run: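 Cytotoxicity readout in parallel HUVEC 3C cultures: after 24 h compound exposure, cells fixed with 10% TCA, stained with 0.1% SRB and read at 560 nm. Gain or loss relative to DMSO fitted.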

[4] = read-out: Matrix Metallopeptidase 1 (MMP1), MMP1 (gene 4312); test: BSK_BE3C_MMP1: BioMAP Diversity Plus: BE3C Assay for Matrix Metallopeptidase 1 (MMP1) Biomarker Activity (AID 2283024); settings: primary human bronchial epithelial cells; actives raise or lower the signal
How it was run: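 Human primary bronchial epithelial cells (BE3C system) dosed for 24 h; MMP-1 quantified by ELISA. Bidirectional fit against DMSO; cytotoxicity tracked in parallel cultures by SRB total-protein staining.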

[5] = BSK_3C_Vis: BioMAP Diversity Plus: 3C Assay for Morphology Visualization (AID 2283025); settings: primary human endothelial cells (HUVEC);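 further: fitted both ways so gain or loss versus DMSO counts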;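 on AC50: light microscopy image of cell morphology used as background control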
How it was run: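 Human umbilical vein endothelial cell morphology was inspected by light microscopy 24 h after chemical dosing; scored bidirectionally relative to DMSO.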

[6] = read-out: Pselectin, SELP (gene 6403); test: BSK_4H_Pselectin: BioMAP Diversity Plus: 4H Assay for Pselectin Biomarker Activity (AID 2283026); settings: primary human endothelial cells (HUVEC); actives raise or lower the signal
How it was run: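 Primary human umbilical vein endothelial cells were treated 24 h, and cell-surface P-selectin was then quantified by ELISA. Bidirectional fit versus DMSO; cytotoxicity checked in parallel cultures by SRB total-protein staining.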

[7] = BSK_4H_SRB: Viability Assessment in the BioMAP Diversity Plus: 4H Assay (AID 2283027); settings: primary human endothelial cells (HUVEC);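 further: cells exposed to compound for 24 h before staining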;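 on AC50: curves fitted both ways versus DMSO so AC50 may be loss or gain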
How it was run: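 Human umbilical vein endothelial cells, 24 h after chemical dosing; total protein measured by 0.1% sulforhodamine B staining after 10% TCA fixation, read at 560 nm. Bidirectional fitting against DMSO.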

[8] = BSK_BE3C_SRB: Viability Assessment in the BioMAP Diversity Plus: BE3C Assay (AID 2283028); settings: primary human bronchial epithelial cells;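 on AC50: fitted both ways so AC50 may mark signal gain or loss versus DMSO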
How it was run: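 Cytotoxicity read-out: SRB (0.1%) staining of TCA-fixed (10%) human lung bronchial epithelial cells, absorbance 560 nm, 24 h post-dosing. Curves fitted both directions relative to DMSO.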

[9] = read-out: Thrombomodulin, THBD (gene 7056); test: BSK_3C_Thrombomodulin: BioMAP Diversity Plus: 3C Assay for Thrombomodulin Biomarker Activity (AID 2283029); settings: primary human endothelial cells (HUVEC); actives raise or lower the signal
How it was run: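 Human umbilical vein endothelial cells were exposed to chemicals for 24 h; cell-surface thrombomodulin quantified by ELISA, with bidirectional fitting against DMSO baseline.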

[10] = read-out: Urokinase-type plasminogen activator receptor (uPAR), PLAUR (gene 5329); test: BSK_4H_uPAR: BioMAP Diversity Plus: 4H Assay for Urokinase-type plasminogen activator receptor (uPAR) Biomarker Activity (AID 2283030); settings: primary human endothelial cells (HUVEC); actives raise or lower the signal
How it was run: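 uPAR level read by ELISA on HUVEC cultures (BioMAP 4H) 24 h post-dosing, analyzed for gain or loss relative to DMSO. Parallel SRB staining assessed overt cytotoxicity.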

[11] = read-out: Vascular endothelial growth factor receptor 2 (Homo sapiens) (UniProt P35968); test: BSK_4H_VEGFRII: BioMAP Diversity Plus: 4H Assay for Vascular endothelial growth factor receptor 2 (VEGFR2) Biomarker Activity (AID 2283031); settings: primary human endothelial cells (HUVEC); actives raise or lower the signal
How it was run: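 Measured by ELISA after 24 h of compound treatment: VEGFR2 on primary human umbilical vein endothelial cells, fitted in both directions relative to DMSO. Parallel cultures received SRB staining (560 nm) for overt cytotoxicity.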

[12] = read-out: Human Leukocyte Antigen - DR isotype (HLADR), HLA-DRA (gene 3122); test: BSK_BE3C_HLADR: BioMAP Diversity Plus: BE3C Assay for Human Leukocyte Antigen - DR isotype (HLADR) Biomarker Activity (AID 2283032); settings: primary human bronchial epithelial cells; actives raise or lower the signal
How it was run: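 Human primary bronchial epithelial cells (BE3C system) exposed to compound for 24 hours; cell-surface HLA-DR measured by ELISA, fitted bidirectionally relative to DMSO. Total protein by SRB in parallel cultures tracked cytotoxicity.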

[13] = read-out: Vascular cell adhesion molecule 1 (VCAM1), VCAM1 (gene 7412); test: BSK_4H_VCAM1: BioMAP Diversity Plus: 4H Assay for Vascular cell adhesion molecule 1 (VCAM1) Biomarker Activity (AID 2283033); settings: primary human endothelial cells (HUVEC); actives raise or lower the signal
How it was run: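 Primary human umbilical vein endothelial cells, 4H stimulation system, treated for 24 h; cell-surface VCAM-1 quantified by ELISA. Bidirectional fitting against DMSO; cytotoxicity tracked by SRB total-protein staining in parallel cultures.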

[14] = read-out: Interferon-gamma inducible Protein 10 (IP10), CXCL10 (gene 3627); test: BSK_BE3C_IP10: BioMAP Diversity Plus: BE3C Assay for Interferon-gamma inducible Protein 10 (IP10) Biomarker Activity (AID 2283034); settings: primary human bronchial epithelial cells; actives raise or lower the signal
How it was run: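 Primary human bronchial epithelial cells, with IP-10 measured by ELISA 24 hours after chemical dosing. Bidirectional fit against DMSO; cytotoxicity checked by SRB total protein staining in parallel cultures.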

[15] = read-out: Monokine induced gamma interferon (MIG), CXCL9 (gene 4283); test: BSK_BE3C_MIG: BioMAP Diversity Plus: BE3C Assay for Monokine induced gamma interferon (MIG) Biomarker Activity (AID 2283035); settings: primary human bronchial epithelial cells; actives raise or lower the signal;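 on outcome: MIG protein measured by ELISA in BE3C cultures after 24 h of dosing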
How it was run: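 Primary human bronchial epithelial cells treated for 24 h; MIG levels measured by ELISA, fitted bidirectionally versus DMSO. Parallel SRB total-protein staining assessed cytotoxicity.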

[16] = read-out: Transforming growth factor beta 1 (TGFb1), TGFB1 (gene 7040); test: BSK_BE3C_TGFb1: BioMAP Diversity Plus: BE3C Assay for Transforming growth factor beta 1 (TGFb1) Biomarker Activity (AID 2283036); settings: primary human bronchial epithelial cells; actives raise or lower the signal
How it was run: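 Primary human bronchial epithelial cells dosed with chemical; TGF-b1 measured by ELISA 24 h after dosing. Bidirectional curve fitting against DMSO negative control; SRB total-protein staining in parallel cultures gauged cytotoxicity.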

[17] = read-out: Plasminogen activator inhibitor-1 (PAI1), SERPINE1 (gene 5054); test: BSK_BE3C_PAI1: BioMAP Diversity Plus: BE3C Assay for Plasminogen activator inhibitor-1 (PAI1) Biomarker Activity (AID 2283037); settings: primary human bronchial epithelial cells; actives raise or lower the signal
How it was run: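 Primary human bronchial epithelial cells (BE3C system) exposed 24 h; PAI-1 quantified by ELISA. Parallel sulforhodamine B staining of total protein flags cytotoxicity. Bidirectional fit versus DMSO.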

[18] = read-out: urokinase plasminogen activator (uPA), PLAU (gene 5328); test: BSK_BE3C_uPA: BioMAP Diversity Plus: BE3C Assay for urokinase plasminogen activator (uPA) Biomarker Activity (AID 2283038); settings: primary human bronchial epithelial cells; actives raise or lower the signal;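 on outcome: uPA protein level quantified by ELISA in cell cultures; uPA read one day after compound addition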
How it was run: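 ELISA for uPA on human primary bronchial epithelial cultures 24 h post-treatment, gain or loss against DMSO. Parallel SRB staining (0.1% after 10% TCA fixation, 560 nm) assessed overt cytotoxicity.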

[19] = read-out: Urokinase-type plasminogen activator receptor (uPAR), PLAUR (gene 5329); test: BSK_BE3C_uPAR: BioMAP Diversity Plus: BE3C Assay for Urokinase-type plasminogen activator receptor (uPAR) Biomarker Activity (AID 2283039); settings: primary human bronchial epithelial cells; actives raise or lower the signal;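 on outcome: cells exposed to compound for one day before measurement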
How it was run: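 Primary human bronchial epithelial cells dosed for 24 h; uPAR quantified by ELISA with bidirectional fitting against DMSO. Overt cytotoxicity assessed in parallel cultures by SRB total-protein staining (0.1% SRB, 560 nm).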

[20] = read-out: Interleukin-6 (IL6), IL6 (gene 3569); test: BSK_CASM3C_IL6: BioMAP Diversity Plus: CASM3C Assay for Interleukin-6 (IL6) Biomarker Activity for (AID 2283040); settings: primary human coronary artery smooth muscle cells; actives raise or lower the signal

Chain of human Vitamin D Receptor (VDR), VDR (gene 7421) (P11473 whole entry, looked up, the tested form may be a part): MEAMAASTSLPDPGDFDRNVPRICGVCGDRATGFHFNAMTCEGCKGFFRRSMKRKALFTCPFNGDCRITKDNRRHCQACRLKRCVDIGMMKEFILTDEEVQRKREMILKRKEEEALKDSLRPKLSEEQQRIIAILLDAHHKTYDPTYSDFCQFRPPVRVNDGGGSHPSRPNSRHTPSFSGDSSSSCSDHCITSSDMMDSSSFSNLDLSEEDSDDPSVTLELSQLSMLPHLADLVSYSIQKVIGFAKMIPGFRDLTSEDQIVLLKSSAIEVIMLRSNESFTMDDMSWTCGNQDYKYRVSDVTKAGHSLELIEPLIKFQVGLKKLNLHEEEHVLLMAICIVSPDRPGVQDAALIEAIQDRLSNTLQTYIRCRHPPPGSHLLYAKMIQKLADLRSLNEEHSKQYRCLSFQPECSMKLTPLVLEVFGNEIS

In the case of `N#CC(Br)(Br)C(N)=O`, the outcome [1] is reported as “inactive”, the outcome [2] is reported as “inactive” and the outcome [3] is reported as “inactive”. The outcome [4] was “inactive”, the outcome [5] was “inactive” and the outcome [6] was “inactive”. The outcome [7] was “inactive”, the outcome [8] was “inactive” and the outcome [9] was “inactive”. For the same compound, the outcome [10] was “inactive”, the outcome [11] was “inactive” and the outcome [12] was “inactive”. The outcome [13] was “inactive”, the outcome [14] was “inactive” and the outcome [15] was “inactive”. For the same compound, the outcome [16] was “inactive”, the outcome [17] was “inactive” and the outcome [18] was “inactive”. For the same compound, the outcome [19] was “inactive” and the outcome [20] was “inactive”.
In the case of `O=C(N[C@H](c1ccccc1)[C@@H]1CN2CCC1CC2)c1c(Cl)ccc(C(F)(F)F)c1Cl`, the outcome [1] is reported as “inactive”, the outcome [2] is reported as “inactive” and the AC50 [3] is reported as 29.7 µM (active). For the same compound, the AC50 [4] was 44.2 µM (active), the AC50 [5] was 14.5 µM (active) and the outcome [6] was “inactive”. The outcome [7] was “inactive”, the AC50 [8] was 27.4 µM (active) and the AC50 [9] was 29.7 µM (active). For the same compound, the AC50 [10] was 17.3 µM (active), the outcome [11] was “inactive” and the AC50 [12] was 39.7 µM (active). For the same compound, the outcome [13] was “inactive”, the AC50 [14] was 21.9 µM (active) and the AC50 [15] was 49 µM (active). For the same compound, the AC50 [16] was 19.4 µM (active), the AC50 [17] was 29.7 µM (active) and the AC50 [18] was 22.4 µM (active). The AC50 [19] was 34.5 µM (active) and the outcome [20] was “inactive”.
For `Cc1ccc(N)c(N)c1`, the outcome [1] was “inactive”, the outcome [3] was “inactive” and the outcome [4] was “inactive”. For the same compound, the outcome [5] was “inactive”, the outcome [6] was “inactive” and the AC50 [7] was 4.08 µM (active). The outcome [8] was “inactive”, the outcome [9] was “inactive” and the outcome [10] was “inactive”. The outcome [11] was “inactive”, the outcome [12] was “inactive” and the AC50 [13] was 8.05 µM (active). The outcome [14] was “inactive”, the outcome [15] was “inactive” and the outcome [16] was “inactive”. The outcome [17] was “inactive”, the outcome [18] was “inactive” and the outcome [19] was “inactive”. For the same compound, the outcome [20] was “inactive”.
For `Nc1ccc(N=Nc2ccccc2)cc1`, the outcome [1] was “inactive”, the outcome [2] was “inactive” and the AC50 [3] was 20 µM (active). For the same compound, the outcome [4] was “inactive”, the outcome [5] was “inactive” and the outcome [6] was “inactive”. For the same compound, the AC50 [7] was 13.1 µM (active), the outcome [8] was “inactive” and the outcome [9] was “inactive”. For the same compound, the outcome [10] was “inactive”, the outcome [11] was “inactive” and the outcome [12] was “inactive”. For the same compound, the outcome [13] was “inactive”, the outcome [14] was “inactive” and the outcome [15] was “inactive”. For the same compound, the outcome [17] was “inactive”, the outcome [18] was “inactive” and the outcome [19] was “inactive”. For the same compound, the outcome [20] was “inactive”.
In the case of `O=Cc1ccco1`, the outcome [1] is reported as “inactive”, the outcome [2] is reported as “inactive” and the outcome [3] is reported as “inactive”. For the same compound, the outcome [4] was “inactive”, the outcome [5] was “inactive” and the outcome [6] was “inactive”. The outcome [7] was “inactive”, the outcome [8] was “inactive” and the outcome [9] was “inactive”. The outcome [10] was “inactive”, the outcome [11] was “inactive” and the outcome [12] was “inactive”. The outcome [13] was “inactive”, the outcome [14] was “inactive” and the outcome [15] was “inactive”. For the same compound, the outcome [17] was “inactive”, the outcome [18] was “inactive” and the outcome [19] was “inactive”. For the same compound, the outcome [20] was “inactive”.
In the case of `Oc1ccccc1Cl`, the outcome [1] is reported as “inactive”, the outcome [2] is reported as “inactive” and the outcome [3] is reported as “inactive”. For the same compound, the outcome [4] was “inactive”, the outcome [5] was “inactive” and the outcome [6] was “inactive”. For the same compound, the outcome [7] was “inactive”, the outcome [8] was “inactive” and the outcome [9] was “inactive”. The outcome [10] was “inactive”, the outcome [11] was “inactive” and the outcome [12] was “inactive”. The outcome [13] was “inactive”, the outcome [14] was “inactive” and the outcome [15] was “inactive”. For the same compound, the outcome [17] was “inactive”, the outcome [18] was “inactive” and the outcome [19] was “inactive”. The outcome [20] was “inactive”.
